Whole data set: some 68,000 sequences, median “fluorescence intensity (a.u.)” near 9,100, cut for the highest 2% near 16,000. Only a selection was taken, and the highest values are over-represented in it overall.
molecular target: OsWRKY34 (Oryza sativa, UniProt Q0JBA9 1-250); experiment: protein-binding microarray (RPBM); PBS, 2% BSA, 51.3 ng/ul salmon testes DNA, 50 uM zinc acetate, 200 nM TF, 25 C, 1 h; high values mean tight binding; settings: protein: recombinant; tags: N-terminal polyhistidine and DsRed monomer fusion (pET32a); label: CyDye5-dUTP incorporated in the synthesized complementary strand; 3' TTTTT single-stranded linker to array surface; dsDNA, one strand shown
Summary of the method: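 The binding signal for each feature is its fluorescence intensity in arbitrary units. An Axon 4000B scanner was used to read a custom Agilent array that had been made double-stranded with Cy5-dUTP primer extension, blocked with 2% BSA, incubated at 25 °C for 1 h with 200 nM protein in PBS, 2% BSA, salmon testes DNA and 50 µM zinc acetate, and washed. The protein was an N-terminal polyhistidine–DsRed transcription factor fusion from E. coli BL21-CodonPlus, purified on Ni–NTA.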

Chain of OsWRKY34 (Q0JBA9 entry or part of it): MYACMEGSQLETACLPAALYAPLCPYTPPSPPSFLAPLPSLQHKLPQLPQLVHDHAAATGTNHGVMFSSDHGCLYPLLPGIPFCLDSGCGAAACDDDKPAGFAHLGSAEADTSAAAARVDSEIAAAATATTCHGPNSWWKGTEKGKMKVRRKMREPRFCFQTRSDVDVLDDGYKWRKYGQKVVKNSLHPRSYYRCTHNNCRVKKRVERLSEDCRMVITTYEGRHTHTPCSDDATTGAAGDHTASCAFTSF

**Q.** For “TCTTCATTTCCGTGTTCAGCAGCTTTGCAATAATTTCTATCGGAGTCACCTAGTGCAG”, which binding signal is on record?
**A.** 11900 fluorescence intensity (a.u.)

**Q.** For “GGGTGTGTAAGGGTAGGTGGAGGGGTGGGTGATGCGAGATCGGAGTCACCTAGTGCAG”, which binding signal is on record?
**A.** 20400 fluorescence intensity (a.u.)

**Q.** How did the binding signal turn out when “GCCTGCTATTGTACCTGCTTTAATATAGCCAACCTACTATCGGAGTCACCTAGTGCAG” was run?
**A.** 8330 fluorescence intensity (a.u.)

**Q.** For “TGTGGGTATGGGGATGATTTTGTACCCGTGATAGGTGTGGCGGAGTCACCTAGTGCAG”, which binding signal is on record?
**A.** 13100 fluorescence intensity (a.u.)

**Q.** With “ACCCCGACCATCTCCCACCATCGGAGGAGACGCTCAAACTCGGAGTCACCTAGTGCAG” as the sequence, how does the binding signal read?
**A.** 8340 fluorescence intensity (a.u.)

**Q.** For “AGTGTTAATCTTACTCCTTGTTGTATATTGCTAAGTTTTTCGGAGTCACCTAGTGCAG”, which binding signal is on record?
**A.** 12900 fluorescence intensity (a.u.)

**Q.** For “TTCTAAATAATATTTGACGCCGTTGACTTTTTTAAATATACGGAGTCACCTAGTGCAG”, which binding signal is on record?
**A.** 14600 fluorescence intensity (a.u.)

**Q.** Which binding signal does the source give for “TCTGTATATAAGGCCTGATTTAGTTCCCAAATTTTTTTTCCGGAGTCACCTAGTGCAG” here?
**A.** 8100 fluorescence intensity (a.u.)

**Q.** With “CGAACGGTTTAACATATTTAAAAAAGTCAACGGCGTCAAACGGAGTCACCTAGTGCAG” as the sequence, how does the binding signal read?
**A.** 8310 fluorescence intensity (a.u.)

**Q.** Which binding signal does the source give for “ACGCCGTTAACTTTTTATCCAATGTTTGACCATTCGTCTTCGGAGTCACCTAGTGCAG” here?
**A.** 13000 fluorescence intensity (a.u.)

**Q.** For “GTGGTGGTGCGCGGCGGCGGCGGCGGGGAGGGGTGTGTGTCGGAGTCACCTAGTGCAG”, which binding signal is on record?
**A.** 24500 fluorescence intensity (a.u.)

**Q.** How did the binding signal turn out when “TCTGACACCTATCTCTCCTGGATTCTCCATGCTTTCTTTCCGGAGTCACCTAGTGCAG” was run?
**A.** 10300 fluorescence intensity (a.u.)

**Q.** “CTTCGGTGTACTTTTTTCTTTTCTAGTTCCTGGTTCTAATCGGAGTCACCTAGTGCAG” was tested. Which binding signal did it give?
**A.** 18000 fluorescence intensity (a.u.)

**Q.** Which binding signal does the source give for “TACATTGTTAGTACTGTTTGGTGTAACTATTTTTTTATAACGGAGTCACCTAGTGCAG” here?
**A.** 8180 fluorescence intensity (a.u.)

**Q.** For “TTCTTTTCTTTTTCTTTTTCGTTTTCTTCTTATTCTTTTTCGGAGTCACCTAGTGCAG”, which binding signal is on record?
**A.** 12900 fluorescence intensity (a.u.)

**Q.** How did the binding signal turn out when “TCAGTCGCTTCCTCTCTTTATTATCACAGATTCACAGTCCCGGAGTCACCTAGTGCAG” was run?
**A.** 8370 fluorescence intensity (a.u.)

**Q.** “AACGTTTGATTTTTCATTTCTCTTATTACTGACTTATTTACGGAGTCACCTAGTGCAG” was tested. Which binding signal did it give?
**A.** 9850 fluorescence intensity (a.u.)

**Q.** How did the binding signal turn out when “CCCTCCGTTTCAAAATGTTTGACACCGTTGACTTTTTAGCCGGAGTCACCTAGTGCAG” was run?
**A.** 28700 fluorescence intensity (a.u.)

**Q.** With “GGGCGCGATGGGTTGGGGTGTGTTTCCGTGGATTGATGACCGGAGTCACCTAGTGCAG” as the sequence, how does the binding signal read?
**A.** 21100 fluorescence intensity (a.u.)

**Q.** “CTTAGTTCTCCGCGCTATTCACTTCTGCGCCGTCGCTTTTCGGAGTCACCTAGTGCAG” was tested. Which binding signal did it give?
**A.** 8640 fluorescence intensity (a.u.)

**Q.** Which binding signal does the source give for “CCTCTCACTGCTAGTGCCCCACACCGTTCTTCGCTGCCCACGGAGTCACCTAGTGCAG” here?
**A.** 11800 fluorescence intensity (a.u.)

**Q.** Which binding signal does the source give for “ACCACCCTACCTAGCTTAGAATATTTACCATGCATTCTCTCGGAGTCACCTAGTGCAG” here?
**A.** 11100 fluorescence intensity (a.u.)

**Q.** For “TCCGACATGCTGCCCTCGATCGAGCTCATCCATCGGCCCTCGGAGTCACCTAGTGCAG”, which binding signal is on record?
**A.** 9550 fluorescence intensity (a.u.)

**Q.** How did the binding signal turn out when “GTCGTTGATTTTTTTAAAAATGTTTAACCGTTCGTTTTATCGGAGTCACCTAGTGCAG” was run?
**A.** 8170 fluorescence intensity (a.u.)

**Q.** For “CAACAGACTCTTCCCCTTCGCTCGCTCGCCTCCTCTTTCCCGGAGTCACCTAGTGCAG”, which binding signal is on record?
**A.** 8220 fluorescence intensity (a.u.)

**Q.** “TATATCATATGCGGGCGTGATCTATTGGGGCGGGGTGTGGCGGAGTCACCTAGTGCAG” was tested. Which binding signal did it give?
**A.** 20000 fluorescence intensity (a.u.)

**Q.** For “TTTCGATTGTTGTTTATTTTCCAGCATTAGTTTTTAAATCCGGAGTCACCTAGTGCAG”, which binding signal is on record?
**A.** 8320 fluorescence intensity (a.u.)

**Q.** With “GGTTTCGTTCGCGAGGAGGAGAGATCTGGTTGGGGAGATGCGGAGTCACCTAGTGCAG” as the sequence, how does the binding signal read?
**A.** 9660 fluorescence intensity (a.u.)

**Q.** For “TCTCGTGTTCCTCTTCACTACCACTTCTAGAAGCTTCCTCCGGAGTCACCTAGTGCAG”, which binding signal is on record?
**A.** 8020 fluorescence intensity (a.u.)

**Q.** For “TAATTCATGGTTGGTTTTTAATTATATTTCCCTCCTTAAACGGAGTCACCTAGTGCAG”, which binding signal is on record?
**A.** 9580 fluorescence intensity (a.u.)

**Q.** Which binding signal does the source give for “CTGCTGCCGCCGCCTCCTGGCCGCCGCCGCGGCGAGCGCGCGGAGTCACCTAGTGCAG” here?
**A.** 8280 fluorescence intensity (a.u.)

**Q.** How did the binding signal turn out when “CTCCTCGGGCTAAAAGTGGTAATACGCGTTTCTCAAGCTTCGGAGTCACCTAGTGCAG” was run?
**A.** 9930 fluorescence intensity (a.u.)

**Q.** How did the binding signal turn out when “CAGTTTTTGAGGTAGAAGGGTATCATTGTAATTTTGCATCCGGAGTCACCTAGTGCAG” was run?
**A.** 8850 fluorescence intensity (a.u.)

**Q.** Which binding signal does the source give for “CGGCGGAGGAGGAGGTTTCTTGCTCGTTTCTTGGGTTGCGCGGAGTCACCTAGTGCAG” here?
**A.** 10800 fluorescence intensity (a.u.)

**Q.** Which binding signal does the source give for “TCTGTATTAGCGTTCGGTTGTTTTATTTGACTTTCCAAATCGGAGTCACCTAGTGCAG” here?
**A.** 8360 fluorescence intensity (a.u.)

**Q.** “CATATGTATGAGGGTATCTTTGTTTTGGCTTTGGTCCCTTCGGAGTCACCTAGTGCAG” was tested. Which binding signal did it give?
**A.** 10200 fluorescence intensity (a.u.)

**Q.** “GGGAGAGGGGTGTGGGGCGGAGAGGGAGAGGGAGATGGGACGGAGTCACCTAGTGCAG” was tested. Which binding signal did it give?
**A.** 9680 fluorescence intensity (a.u.)

**Q.** Which binding signal does the source give for “CGAGGAGCGGGGTGGGGTCGGAGGCGGGGAGGGAGGACGCCGGAGTCACCTAGTGCAG” here?
**A.** 16100 fluorescence intensity (a.u.)

**Q.** For “CTATTGGCTCATACCTTTTTTCAGTGGCTGGGTGTAGGTTCGGAGTCACCTAGTGCAG”, which binding signal is on record?
**A.** 8840 fluorescence intensity (a.u.)

**Q.** “GAAAAATCTTTCCAGTGGTAGTGTGTTGCTCTCGGCCTCGCGGAGTCACCTAGTGCAG” was tested. Which binding signal did it give?
**A.** 8320 fluorescence intensity (a.u.)

**Q.** Which binding signal does the source give for “CGCCTCGACGGGTTTGGATCTCGGGGTGGGATTAGAGGGGCGGAGTCACCTAGTGCAG” here?
**A.** 12900 fluorescence intensity (a.u.)

**Q.** With “TAGGGGTTAGTGTGCGAGCATGTGCTGTGTAATTTTTTAACGGAGTCACCTAGTGCAG” as the sequence, how does the binding signal read?
**A.** 10600 fluorescence intensity (a.u.)

**Q.** Which binding signal does the source give for “GCTCCGCCTGCCAGATCCATATGAGCCACCTGCGCCGCTACGGAGTCACCTAGTGCAG” here?
**A.** 8720 fluorescence intensity (a.u.)

**Q.** Which binding signal does the source give for “CTAGGGTTAGGGGTTTGGGTGGGGAAATTTTCACGAGGGACGGAGTCACCTAGTGCAG” here?
**A.** 14600 fluorescence intensity (a.u.)

**Q.** Which binding signal does the source give for “GTCTGAGTACACTTCTGAGGCTTCTTTGGTCGTTTTGGCCCGGAGTCACCTAGTGCAG” here?
**A.** 9790 fluorescence intensity (a.u.)

**Q.** “CTACCGCATCCCCTCCCTCTCTCGGCGAGCCGAATCCATGCGGAGTCACCTAGTGCAG” was tested. Which binding signal did it give?
**A.** 8270 fluorescence intensity (a.u.)

**Q.** “ATGGCTCGGTGGTGCACTATTTTTTTTTTAACTTAATTTGCGGAGTCACCTAGTGCAG” was tested. Which binding signal did it give?
**A.** 12100 fluorescence intensity (a.u.)

**Q.** How did the binding signal turn out when “TCGTCGGCGTCGCGTTCACGGCCGCCGTGGCCGTGGCCGTCGGAGTCACCTAGTGCAG” was run?
**A.** 16500 fluorescence intensity (a.u.)

**Q.** How did the binding signal turn out when “AAATCCCCTTGTTACCGCGCGTTGTTTGGTTGTACCGCGCCGGAGTCACCTAGTGCAG” was run?
**A.** 16600 fluorescence intensity (a.u.)

**Q.** With “TACTTGGCTATACTATTAAACTTGCTCTCGCACCATCTTTCGGAGTCACCTAGTGCAG” as the sequence, how does the binding signal read?
**A.** 9680 fluorescence intensity (a.u.)

**Q.** Which binding signal does the source give for “CTCGTGCTGCTTCCACCCCTCCCTCGTCGCCTTGCCAGTTCGGAGTCACCTAGTGCAG” here?
**A.** 9440 fluorescence intensity (a.u.)

**Q.** For “GCCATCTCGCCTAAATAAAACCGCGCTACCCATCGACCGACGGAGTCACCTAGTGCAG”, which binding signal is on record?
**A.** 9280 fluorescence intensity (a.u.)

**Q.** With “AGCTCGTGTGGTGTATGTTGTTGTGTGCTGCTAGCTAGCTCGGAGTCACCTAGTGCAG” as the sequence, how does the binding signal read?
**A.** 10200 fluorescence intensity (a.u.)

**Q.** With “GTAGTCATTCACGTGTTCCTCTTCTCCAGTACTAGTAGCTCGGAGTCACCTAGTGCAG” as the sequence, how does the binding signal read?
**A.** 9710 fluorescence intensity (a.u.)
